# Test results as given in PubChem BioAssay (NCATS).
# A number with no mark means an inactive call. Inconclusive results are not listed. Entries that show only a call come without a potency. Activity calls are given as the source filed them. Calls come from the whole dose curve; as a rule, active = well fitted curve in the direction sought with a large enough effect; inconclusive = small, poorly fitted or top-dose-only effect, or another doubt; inactive = no such curve, though single readings can be large; an effect the other way counts as inactive or inconclusive.
# Key:
# [1] = Cellular Toxicity (caspase-3) Mesangial (AID 660); conditions: mesangial cells, normalized: DMSO 0%, 100 µM tamoxifen 100%; at 91.7 µM (top of the series);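 note: combined caspase 3 and 7 activity read by Caspase-Glo luminescence; cells exposed to compound for 16 h before the caspase read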
# How it was run: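 Caspase 3/7 activation measured by Caspase-Glo 3/7 luminescence (20 min, room temperature) following 16 h exposure of mesangial cells (1000/well); AC50 from Hill-equation fit, normalized to DMSO and 100 uM tamoxifen.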
# [2] = Cellular Toxicity (caspase-3) SK-N-SH (AID 661)
# How it was run: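 Caspase 3/7 activation was read by luminogenic substrate cleavage after 16 hour treatment of SK-N-SH cells. Signal was scaled between DMSO and 10 uM staurosporine, and concentration-response data were fitted with the Hill equation for AC50.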
# [3] = Cellular Toxicity (caspase-3) H-4-II-E (AID 663); conditions: H-4-II-E rat hepatoma, scaled: DMSO 0%, 100 µM tamoxifen 100%; at 92.2 µM (top of the series);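 note: cells exposed to compound for 16 hr before readout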
# How it was run: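 Caspase 3/7 activation measured in H-4-II-E cells in complete culture medium after 16 hr treatment at 37 °C, using luciferase-coupled substrate readout; AC50 values come from Hill-equation fits of normalized concentration-response data.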
# [4] = Cellular Toxicity (caspase-3) Hek293 (AID 664); conditions: HEK293 caspase-3 activation, DMSO = 0%, 100 µM tamoxifen = 100%; at 92.2 µM (top of the series);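 note: cells exposed to compound for 16 h at 37 °C before readout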
# How it was run: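 Concentration-response qHTS: caspase 3/7 activation measured by luminescent aminoluciferin substrate cleavage after 16 h compound exposure of Hek 293 cells. AC50 from Hill equation, with DMSO as basal and 100 uM tamoxifen as 100%.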
# [5] = Cellular Toxicity (caspase-3) N2a (AID 665);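 note: compound exposure lasted 16 h at 37 °C before readout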
# How it was run: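 Caspase-3/7 activation measured as luminescence from Caspase-Glo reagent (1 h, room temperature) after 16 h compound exposure of mouse N2a cells. AC50 values from Hill-equation concentration-response, scaled between DMSO and 10 uM staurosporine.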
# [6] = Cellular Toxicity (caspase-3) NIH 3T3 (AID 666);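 note: caspase signal read after 16 h compound exposure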
# How it was run: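 Caspase-Glo 3/7 luminescence reported caspase activation in 1000 NIH 3T3 cells/well after 16 h compound exposure at 37 C. DMSO set basal and 100 uM tamoxifen set 100% stimulation; concentration-response modeled with the Hill equation for AC50.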
# [7] = Cellular Toxicity (caspase-3) Renal Proximal Tubule (AID 667); conditions: Potency: caspase-3 activation;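 note: cells exposed to compound for 16 hours at 37 °C before detection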
# How it was run: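 Caspase 3/7 activation measured by luminescent aminoluciferin release in primary rat proximal tubule cells after 16 hr compound exposure at 37 °C. AC50 from Hill-fitted concentration-response, scaled between DMSO and 10 uM staurosporine.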
# [8] = Cell Viability - LYMP2-001 (AID 921); note: nearly all actives have a fitted effect of over 70% in size
# How it was run: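 Cellular ATP loss read by luciferase luminescence after 24 h compound exposure at 37 C in complete medium. LYMP2-001 lymphoblastoid cells, 2500/well; qHTS concentration-response data fitted with Hill equation for AC50.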
# [9] = MultiTox-Fluor Cytotoxicity Assay - LYMP1-001 - Dead Cells (AID 946)
# How it was run: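 LYMP1-001 lymphoblastoid cells (2500/well) treated 16 h at 37 C. Dead-cell protease cleavage of bis-AAF-R110 read at Ex/Em 485/520. Normalized to DMSO and 15 uM tetraoctylammonium bromide; AC50 from Hill fits.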
# [10] = MultiTox-Fluor Cytotoxicity Assay - LYMP1-001 - Live Cells (AID 947)
# [11] = Cell Viability - LYMP1-002 - Assay at 16 hr (AID 948)
# How it was run: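 ATP luminescence (CellTiter-Glo) was measured after 16 hr compound exposure at 37 C of 2500 lymphoblastoid LYMP1-002 cells per well. Concentration-response curves were fitted with the Hill equation to give AC50.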
# [12] = MultiTox-Fluor Cytotoxicity Assay - LYMP1-002 - Live Cells (AID 955)
# How it was run: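 After 16 h compound exposure at 37 C, live LYMP1-002 lymphoblastoid cells (2500/well) were quantified by cleavage of cell-permeant GF-AFC substrate, read at 405/510 nm after 60 min. Concentration-response fitted with Hill equation for AC50.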
# [13] = MultiTox-Fluor Cytotoxicity Assay - LYMP1-003 - Dead Cells (AID 961); note: nearly all actives have a fitted effect of over 70% in size
# How it was run: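 LYMP1-003 human lymphoblastoid cells (2500/well) exposed to compound 16 h at 37 C in complete medium; dead-cell protease read with bis-AAF-R110 fluorescence (Ex/Em 485/520) after 60 min at room temperature. Normalized to DMSO and 15 uM tetraoctylammonium bromide; AC50 from Hill fit.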
# [14] = MultiTox-Fluor Cytotoxicity Assay - LYMP1-003 - Live Cells (AID 962);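 note: cytotoxic hits lower the live-cell protease signal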
# How it was run: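 Live-cell protease activity (GF-AFC substrate, 405/510 nm, 60 min at room temperature) after 16 h, 37 C compound exposure of human lymphoblastoid LYMP1-003 cells; concentration-response fitted to the Hill equation for AC50.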
# [15] = Cell Viability - LYMP1-003 - Assay at 24 hr (AID 963)
# How it was run: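 Concentration-response qHTS: ATP loss measured by CellTiter-Glo luminescence after 24 h compound exposure at 37 C. Cells were LYMP1-003 human lymphoblastoid, 2500 per well. AC50 derived via standard Hill equation modeling.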
# [16] = Cell Viability - LYMP1-003 - Assay at 40 hr (AID 964); note: nearly all actives have a fitted effect of over 60% in size
# How it was run: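 Viability is taken as cellular ATP, read by CellTiter-Glo luminescence after 40 h of compound exposure at 37 C. Cells: human lymphoblastoid line LYMP1-003 at 2500/well; AC50 values derived by Hill-equation fitting of concentration-response data.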
# [17] = Cell Viability - LYMP2-003 (AID 965);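 note: cells exposed to compounds for 24 h before reading; nearly all actives have a fitted effect of over 50% in size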
# How it was run: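 CellTiter-Glo luminescence quantified ATP loss after 24 h compound treatment of LYMP2-003 lymphoblastoid cells at 37 C. Titration series were fitted with the standard Hill equation to give AC50.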
# [18] = MultiTox-Fluor Cytotoxicity Assay - LYMP1-002 - Dead Cells (AID 960); note: nearly all actives have a fitted effect of over 60% in size
# How it was run: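 Dead-cell fluorescence (Ex/Em 485/520) after 16 h compound exposure at 37 C of LYMP1-002 lymphoblastoid cells in complete medium; AC50 by Hill equation, with data scaled between DMSO and 15 uM tetraoctylammonium bromide.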
# [19] = target: Cytochrome P450 3A4 (Homo sapiens) (UniProt P08684); assay: qHTS Assay for Activators of Cytochrome P450 3A4 (AID 885); note: nearly all actives have a fitted effect of over 65% in size
# How it was run: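 Human CYP3A4 dealkylates Luciferin-PPXE to luciferin, which luciferase detection converts to light. Substrate was at its KM (25uM), buffer 200mM KPO4, reaction 60 min at RT.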
# [20] = target: Cytochrome P450 3A4 (Homo sapiens) (UniProt P08684); assay: qHTS Assay for Inhibitors and Substrates of Cytochrome P450 3A4 (AID 884); note: nearly all actives have a fitted effect of over 50% in size; note: potency is the fitted concentration of half-maximal effect
# How it was run: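 Luminescent readout of luciferin produced by CYP3A4 (20 nM) dealkylation of Luciferin-PPXE, 25 uM (its KM). NADPH-driven reaction ran 60 min at RT after 10 min compound preincubation; data scaled to 57 uM ketoconazole as 100% inhibition.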
# Chain of Cytochrome P450 3A4 (Homo sapiens) (P08684 whole entry, looked up): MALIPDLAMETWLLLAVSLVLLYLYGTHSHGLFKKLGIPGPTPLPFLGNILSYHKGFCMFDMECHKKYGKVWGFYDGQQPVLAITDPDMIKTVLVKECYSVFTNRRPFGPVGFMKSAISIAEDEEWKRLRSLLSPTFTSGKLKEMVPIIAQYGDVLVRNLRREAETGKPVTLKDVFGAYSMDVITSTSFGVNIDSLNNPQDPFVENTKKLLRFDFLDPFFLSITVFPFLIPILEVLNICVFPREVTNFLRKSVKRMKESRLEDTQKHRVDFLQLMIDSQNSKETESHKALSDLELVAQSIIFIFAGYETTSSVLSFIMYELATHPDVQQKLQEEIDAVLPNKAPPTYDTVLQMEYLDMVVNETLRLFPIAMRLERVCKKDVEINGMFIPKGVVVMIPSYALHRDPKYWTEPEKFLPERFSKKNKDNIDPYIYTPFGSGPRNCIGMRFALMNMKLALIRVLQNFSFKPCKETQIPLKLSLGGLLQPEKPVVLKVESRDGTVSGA
SMILES,caspase-3 activation [1] [%],outcome [2],caspase-3 activation [3] [%],caspase-3 activation [4] [%],outcome [5],outcome [6],Potency [7],Potency [8],outcome [9],outcome [10],outcome [11],outcome [12],Potency [13],Potency [14],Potency [15],Potency [16],Potency [17],outcome [18],outcome [19],Potency [20]
CNc1ccc([N+](=O)[O-])cc1,0.0307,inactive,0.918,-2.51,inactive,inactive,inactive,inactive,inactive,inactive,inactive,inactive,inactive,inactive,inactive,inactive,inactive,,,
C=CCCCCCCC=C,4.38,inactive,1.95,5.13,inactive,inactive,inactive,inactive,inactive,inactive,inactive,inactive,inactive,inactive,inactive,inactive,inactive,inactive,,
CC1(N)CCC(C(C)(C)N)CC1 (centres undefined),-0.66,inactive,0.688,-1.41,inactive,inactive,inactive,inactive,inactive,inactive,inactive,inactive,,inactive,inactive,inactive,inactive,inactive,,
COCCOC(=O)c1ccccc1C(=O)OCCOC,1.04,inactive,0.176,0.308,inactive,inactive,inactive,inactive,inactive,inactive,inactive,inactive,inactive,inactive,inactive,inactive,inactive,inactive,,
Cc1cc(C)c(N)cc1C,-0.153,inactive,-1.64,2.78,inactive,inactive,inactive,inactive,inactive,inactive,inactive,inactive,inactive,inactive,inactive,inactive,inactive,inactive,,
Nc1nc2ccccc2[nH]1,-0.927,inactive,-0.868,0.0156,inactive,inactive,inactive,inactive,inactive,inactive,inactive,inactive,inactive,inactive,inactive,inactive,inactive,inactive,,
CCC(=O)/C=C/C1C(C)=CCCC1(C)C (centres undefined),0.383,inactive,2.63,2.12,inactive,inactive,inactive,inactive,inactive,inactive,inactive,inactive,inactive,inactive,inactive,inactive,inactive,inactive,inactive,
Cc1ccc2cccnc2c1,0.42,inactive,-0.588,5.55,inactive,inactive,inactive,inactive,inactive,inactive,inactive,inactive,inactive,inactive,inactive,inactive,inactive,inactive,,
CCC(C)=O,-0.0673,inactive,0.152,-2.5,inactive,inactive,inactive,inactive,inactive,inactive,inactive,inactive,inactive,inactive,inactive,,inactive,inactive,,
Cc1c(N)cccc1N,-0.29,inactive,0.28,0.0499,inactive,inactive,inactive,inactive,inactive,inactive,inactive,inactive,,inactive,inactive,inactive,inactive,inactive,,
Cc1ccc(S(=O)(=O)NC2CCCCC2)cc1,0.471,inactive,-0.0757,2.22,inactive,inactive,inactive,inactive,inactive,inactive,inactive,inactive,inactive,inactive,inactive,inactive,inactive,,inactive,
CCOc1cc(OCC)c(C(C)=O)cc1OCC,-0.248,inactive,0.345,-0.553,inactive,inactive,inactive,inactive,inactive,inactive,inactive,inactive,inactive,inactive,inactive,inactive,inactive,,inactive,
CCc1ccccc1,-1.29,inactive,1.3,-0.962,inactive,inactive,inactive,inactive,inactive,inactive,inactive,inactive,inactive,inactive,inactive,inactive,inactive,inactive,,
NCCCCCCN,0.654,inactive,1.31,-1.45,inactive,inactive,inactive,inactive,inactive,inactive,inactive,inactive,inactive,inactive,,inactive,inactive,inactive,,
Nc1cc([N+](=O)[O-])ccc1C(=O)O,-0.673,inactive,-1.05,-2.97,inactive,inactive,inactive,inactive,inactive,inactive,inactive,inactive,inactive,inactive,inactive,inactive,,inactive,inactive,
COc1ccc(N)c(OC)c1,0.311,inactive,1.91,-1.28,inactive,inactive,inactive,inactive,inactive,inactive,inactive,inactive,inactive,inactive,inactive,inactive,inactive,inactive,inactive,
BrC/C=C/CBr,-0.978,inactive,0.954,2.1,inactive,inactive,inactive,inactive,inactive,,inactive,inactive,inactive,inactive,inactive,inactive,,inactive,,
Oc1cccc(Nc2ccccc2)c1,-0.245,inactive,-0.0797,-0.23,inactive,inactive,inactive,inactive,inactive,inactive,inactive,inactive,inactive,inactive,inactive,inactive,inactive,inactive,inactive,
ClC/C=C/CCl,0.143,inactive,3.85,1.61,inactive,inactive,inactive,,inactive,inactive,inactive,inactive,inactive,inactive,inactive,inactive,inactive,inactive,,
NC(=O)c1ccccc1[N+](=O)[O-],-0.625,inactive,0.0974,0.369,inactive,inactive,,inactive,inactive,inactive,inactive,inactive,inactive,inactive,inactive,inactive,,inactive,,inactive
Cc1cc([N+](=O)[O-])ccc1N,0.789,inactive,-0.2,-2.55,inactive,inactive,inactive,inactive,inactive,,inactive,inactive,inactive,inactive,inactive,inactive,inactive,,,
Nc1cccc(S(=O)(=O)O)c1,-0.0111,inactive,-0.597,-1.89,inactive,inactive,,inactive,inactive,inactive,inactive,inactive,inactive,inactive,inactive,inactive,inactive,inactive,,inactive
CCCCCNCCCCC,0.424,inactive,0.00908,1.85,inactive,inactive,inactive,inactive,,,inactive,inactive,,inactive,inactive,inactive,,inactive,,
CCCCOCCOCCOCCCC,-0.157,inactive,-0.168,-0.809,inactive,inactive,,inactive,inactive,inactive,inactive,inactive,inactive,inactive,inactive,inactive,inactive,,,inactive
COc1ccc(N=[N+]([O-])c2ccc(OC)cc2)cc1,-3.45,inactive,-3.45,-8.4,inactive,,inactive,inactive,inactive,,inactive,inactive,inactive,inactive,inactive,inactive,inactive,,,inactive
Nc1ccc(Cl)cc1[N+](=O)[O-],0.0963,inactive,-0.0414,1.61,inactive,inactive,,inactive,inactive,inactive,inactive,inactive,inactive,inactive,inactive,inactive,inactive,inactive,,inactive
NC(=O)c1cccc([N+](=O)[O-])c1,0.906,inactive,-1.74,2,inactive,inactive,,inactive,inactive,inactive,inactive,inactive,,inactive,inactive,inactive,inactive,,,
C[C@@H]1O[C@@H](O[C@@H]2[C@@H](O)[C@H](OCCc3ccc(O)c(O)c3)O[C@H](CO[C@@H]3O[C@H](CO)[C@@H](O)[C@H](O)[C@H]3O)[C@H]2OC(=O)/C=C/c2ccc(O)c(O)c2)[C@H](O)[C@H](O)[C@H]1O,-1.14,inactive,-0.514,-1.55,inactive,inactive,,inactive,inactive,inactive,inactive,inactive,inactive,inactive,,inactive,inactive,inactive,inactive,
c1ccc2c(c1)ccc1ncccc12,-0.196,inactive,0.297,1.59,inactive,inactive,inactive,inactive,inactive,,inactive,inactive,inactive,inactive,inactive,inactive,inactive,,,
Nc1nc(-c2ccccc2)cs1,0.48,inactive,0.301,0.507,inactive,inactive,,inactive,inactive,inactive,inactive,inactive,inactive,inactive,inactive,inactive,inactive,,inactive,20 µM (active)
